Test system: MCF10A
Assay: perturbation Mahalanobis distance of morphological profile vs DMSO controls (Mahalanobis distance (SD units)); higher = stronger morphological change, active = 7 or more
Conditions: screen batch: Batch1_Mahalanobis_Distance; 72 h
Method: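 MCF10A cells were seeded onto drugs dispensed acoustically into 384-well plates, using one dose per drug chosen from its human peak plasma concentration, and incubated for 72 h at 37 °C. Cells were stained for DNA, tubulin and mitochondria and imaged; 78 CellProfiler features were extracted, plate-normalised and compared with DMSO wells.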

Row | SMILES | perturbation Mahalanobis distance
1 | NCCc1ccc(O)c(O)c1 [Dopamine] (2.5 µM) | 4.23 (inactive)
2 | CCN(CC)C(=O)/C(C#N)=C/c1cc(O)c(O)c([N+](=O)[O-])c1 [Entacapone] (6.6 µM) | 1.99 (inactive)
3 | O=C1CCc2ccc(OCCCCN3CCN(c4cccc(Cl)c4Cl)CC3)cc2N1 [Aripiprazole] (3.3 µM) | 2.24 (inactive)

Same assay, conditions: screen batch: Batch2_Mahalanobis_Distance; 72 h

Row | SMILES | perturbation Mahalanobis distance
4 | C[C@H](N[C@@H](CCc1ccccc1)C(=O)O)C(=O)N1CCC[C@H]1C(=O)O [Enalaprilat] (0.67 µM) | 2.89 (inactive)
5 | N#C[C@@H]1C[C@@H]2C[C@@H]2N1C(=O)[C@@H](N)C12CC3CC(CC(O)(C3)C1)C2 [Saxagliptin] (0.38 µM) | 3.33 (inactive)
6 | Cc1oncc1C(=O)Nc1ccc(C(F)(F)F)cc1 [Leflunomide] (333.1 µM) | 2.68 (inactive)
7 | CCOC(=O)c1ncn2c1CN(C)C(=O)c1cc(F)ccc1-2 [Flumazenil] (1.6 µM) | 3.54 (inactive)
8 | O=c1ncnc2[nH][nH]cc1-2 [Allopurinol] (139.6 µM) | 2.89 (inactive)
9 | CCN(CC)C(=S)SSC(=S)N(CC)CC [Disulfiram] (6.7 µM) | 3 (inactive)
10 | Nc1nc(Cl)nc2c1ncn2[C@@H]1O[C@H](CO)[C@@H](O)[C@@H]1F [Clofarabine] (7.5 µM) | 16.5 (active)
11 | NC(=O)NO [Hydroxyurea] (650 µM) | 15.4 (active)
12 | COc1cc2ncnc(Nc3ccc(F)c(Cl)c3)c2cc1OCCCN1CCOCC1 [Gefitinib] (34.7 µM) | 3.28 (inactive)
13 | CC(N=C(NC#N)Nc1ccncc1)C(C)(C)C (configuration not stated) [Pinacidil] (8.3 µM) | 4.16 (inactive)
14 | CN(C)CCCN1c2ccccc2Sc2ccc(C(F)(F)F)cc21 [Triflupromazine] (1.4 µM) | 4.32 (inactive)
15 | O=C(CCCCCCC(=O)Nc1ccccc1)NO [Vorinostat] (9.8 µM) | 18.4 (active)
16 | Cc1ncc([N+](=O)[O-])n1CCO [Metronidazole] (58.4 µM) | 2.36 (inactive)
17 | NC(=O)OCC(COC(N)=O)c1ccccc1 [Felbamate] (205.7 µM) | 2.91 (inactive)
18 | CC12CCC(=O)C=C1C=CC1C2CCC2(C)C1CCC21CCC(=O)O1 (configuration not stated) [Canrenone] (3 µM) | 3.02 (inactive)
19 | CN(C)C(=N)N=C(N)N [Metformin] (38.4 µM) | 1.8 (inactive)
20 | CN1CCC(=C2c3ccccc3CCc3cccnc32)CC1 [Azatadine] (0.43 µM) | 2.53 (inactive)
21 | N=C(N)c1ccc(OCCCCCOc2ccc(C(=N)N)cc2)cc1 [Pentamidine] (7.4 µM) | 9.96 (active)
22 | CC(C)NCC(O)c1ccc(O)c(O)c1 (configuration not stated) [Isoproterenol] (11.8 µM) | 4.76 (inactive)
23 | CC(=O)O[C@@]12CO[C@@H]1C[C@H](O)[C@@]1(C)C(=O)[C@H](O)C3=C(C)[C@@H](OC(=O)[C@H](O)[C@@H](NC(=O)OC(C)(C)C)c4ccccc4)C[C@@](O)([C@@H](OC(=O)c4ccccc4)[C@H]21)C3(C)C [Docetaxel] (22.7 µM) | 2.26 (inactive)
24 | O=C(Nc1ncc([N+](=O)[O-])s1)c1ccccc1O [Tizoxanide] (48.8 µM) | 3 (inactive)
25 | CNC1(C)C2CCC(C2)C1(C)C (configuration not stated) [Mecamylamine] (3.6 µM) | 3.11 (inactive)
26 | CCCCN(CCCC)CCC(O)c1cc2c(Cl)cc(Cl)cc2c2cc(C(F)(F)F)ccc12 (configuration not stated) [Halofantrine] (63.9 µM) | 2.57 (inactive)
27 | Nc1ccc(O)c(C(=O)O)c1 [Mesalazine] (39.2 µM) | 2.94 (inactive)
28 | COC(=O)C1=C(C)NC(C)=C(C(=O)OCC(C)C)C1c1ccccc1[N+](=O)[O-] (configuration not stated) [Nisoldipine] (13 µM) | 2.36 (inactive)
29 | NC(=O)c1ncn([C@@H]2O[C@H](CO)[C@@H](O)[C@H]2O)n1 [Ribavirin] (75.3 µM) | 11.4 (active)
30 | CC1(C)O[C@@H]2[C@@H](CO[C@@]3(COS(N)(=O)=O)OC(C)(C)O[C@@H]23)O1 [Topiramate] (76.6 µM) | 3.08 (inactive)
31 | C#C[C@]1(O)CC[C@H]2[C@@H]3CCC4=CC(=O)CC[C@@H]4[C@H]3CC[C@@]21CC [Levonorgestrel] (0.24 µM) | 2.71 (inactive)
32 | OC(CCN1CCCCC1)(c1ccccc1)C1CCCCC1 (configuration not stated) [Trihexyphenidyl] (3.3 µM) | 2.42 (inactive)
